# Screening results (PubChem)
# PAFAH2 FP inh: PAFAH2 enzyme inhibitors, primary screen, biochemical, fluorescence polarization, human; Platelet-activating factor acetylhydrolase 2, cytoplasmic (Homo sapiens), Q99487; recombinant PAFAH2, FP-rhodamine activity probe; inhibition, % at 3.39 µM; 340,000 compounds, 0.99% hits; AID 492956, 2010;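 active = inhibition above the mean over all tested compounds plus 3 SD, cut at about 30% in these data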;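 also: inhibitors block probe labeling of enzyme so polarization drops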
# Fam108B inh: mouse Fam108B serine hydrolase inhibitors, primary screen, counter-screen for RBBP9 inhibitor project, biochemical, fluorescence polarization; inhibition, % at 9.51 µM; recombinant Fam108B, FP-Rh probe fluorescence polarization; 300,000 compounds, 0.33% hits; AID 1947, 2009;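 active = inhibition above the screen mean inhibition plus 3 SD, computed separately per campaign, cut at about 18% in these data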;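 also: inhibitors lower polarization as less probe binds the enzyme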
# PAFAH1B2 FP inh: PAFAH1B2 enzyme inhibitors, primary screen, biochemical, fluorescence polarization, human | recombinant PAFAH1B2, FP-rhodamine activity probe | inhibition, % at 3.39 µM | AID 492953, 2010 | 340,000 compounds, 1.2% hits;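 active = inhibition above the mean of all tested compounds plus 3 SD, cut at about 24% in these data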
# Target sequence (P68402 whole entry, looked up): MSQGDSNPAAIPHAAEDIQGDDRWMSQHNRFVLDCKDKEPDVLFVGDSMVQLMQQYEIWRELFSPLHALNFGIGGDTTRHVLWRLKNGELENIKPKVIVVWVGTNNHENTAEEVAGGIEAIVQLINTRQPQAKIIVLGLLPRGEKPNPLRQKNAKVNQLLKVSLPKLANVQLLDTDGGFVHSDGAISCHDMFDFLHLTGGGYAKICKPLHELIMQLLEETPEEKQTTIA
# pPAFAH FP inh: pPAFAH enzyme inhibitors, primary screen, biochemical, fluorescence polarization, human. recombinant pPAFAH, FP-rhodamine probe fluorescence polarization. inhibition, % at 3.39 µM. 330,000 compounds, 1.5% hits. AID 463082, 2010;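 active = inhibition above the mean inhibition across the screen plus 3 SD, cut at about 25% in these data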;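 also: inhibitors block binding of the rhodamine activity-based probe so polarization drops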
# PME-1 inh: PME-1 inhibitors via competitive probe labeling, primary screen, biochemical, fluorescence polarization, FP-Rh probe, HTS; Protein phosphatase methylesterase 1 (Homo sapiens), Q9Y570; recombinant PME-1; inhibition, % at 5.9 µM; 320,000 compounds, 0.53% hits; AID 2130, 2009;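 active = inhibition above the campaign mean of all compounds plus 3 SD, cut at about 26% in these data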;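 also: competitive labeling of PME-1 active site by serine hydrolase directed probe; inhibitors block probe labeling so polarization falls and inhibition rises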
# PAFAH1B3 inh: PAFAH1B3 enzyme inhibitors, primary screen, biochemical, fluorescence polarization, human | 340,000 compounds, 0.28% hits | inhibition, % at 3.39 µM | Platelet-activating factor acetylhydrolase IB subunit alpha1 (Homo sapiens), Q15102 | recombinant PAFAH1B3, FP-rhodamine probe;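 active = inhibition above the screen-wide average of all tested compounds plus 3 SD, cut at about 25% in these data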
# Target sequence (Q15102 whole entry, looked up): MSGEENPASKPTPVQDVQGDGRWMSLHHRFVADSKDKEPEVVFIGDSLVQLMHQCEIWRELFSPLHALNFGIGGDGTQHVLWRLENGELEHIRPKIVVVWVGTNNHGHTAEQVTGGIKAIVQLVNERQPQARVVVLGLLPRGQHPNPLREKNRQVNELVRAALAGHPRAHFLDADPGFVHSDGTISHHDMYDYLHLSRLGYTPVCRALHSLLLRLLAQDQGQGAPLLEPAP
# Hits are given with their value; n = inactive; x = no result shown. Only some compounds are listed: those with a hit (about 2.8% of all), similar ones and a draw of the others.
SMILES,PAFAH2 FP inh,Fam108B inh,PAFAH1B2 FP inh,pPAFAH FP inh,PME-1 inh,PAFAH1B3 inh
CCOc1ccc(CCNC(=O)COC(=O)COc2ccc(Cl)cc2)cc1OCC,n,n,n,26,n,n
COc1ccc(CC(=O)N2CCCC2)c(OC)c1,n,n,n,n,n,n
COC(=O)c1ccc(N2CCc3ccccc32)c([N+](=O)[O-])c1,n,n,n,24.8,n,n
Cc1csc(=O)n1CC(=O)Nc1ccc(C(C)C)cc1,n,x,n,x,x,n
COc1ccc(-c2csc(C3=C(O)CN(C(C)C)C3=N)n2)cc1OC,n,n,n,n,n,n
CCOc1ccccc1/C=N/NC(=O)c1cccc(S(=O)(=O)N(CC)CC)c1,n,n,n,n,n,n
O=C(OC1CCOC1=O)C1CCN(S(=O)(=O)c2ccccc2)CC1 (stereo not drawn),n,x,n,n,n,n
COc1ccc(CNCC(O)COc2ccc(C(C)(C)c3ccccc3)cc2)cc1 (stereo not drawn),n,n,n,26,n,n
CC(Sc1ccc(Br)cc1)C(N)=O (stereo not drawn),n,n,36.9,n,n,n
CCc1cccc2c(C(=O)COC(=O)c3ccc([N+](=O)[O-])s3)c[nH]c12,n,n,n,n,29,n
O=C(NN(Cc1ccccc1)Cc1ccccc1)c1ccccc1,n,x,n,x,x,n
CCN(CC)S(=O)(=O)c1cc(C(=O)OCC(=O)Nc2c(F)cccc2F)ccc1F,n,n,n,32,n,n
O=C(O)c1ccc(N2CCc3ccccc32)c([N+](=O)[O-])c1,n,n,n,n,n,n
O=C(CN1C(=O)C(=O)c2ccccc21)NCCc1ccccc1,n,n,n,n,n,n
CC(Oc1ccc2c(-c3ccccc3)cc(=O)oc2c1)C(=O)NC(Cc1c[nH]c2ccc(O)cc12)C(=O)O (stereo not drawn),n,n,71,n,n,n
CCOC(=O)c1c(C)[nH]c(C(=O)OC(C)C(=O)Nc2ccccc2OC)c1C (stereo not drawn),n,n,n,n,n,n
COc1ccc(CCNC(=O)COC(=O)/C=C/c2ccc(OCC#N)c(OC)c2)cc1OC,n,n,n,n,n,n
CS(=O)(=O)Nc1ccc(S(=O)(=O)N2CCCCCC2)cc1,n,n,n,n,n,n
CC12CC3CC(C)(C1)CC(C(=O)NCc1cccnc1)(C3)C2,n,n,n,n,n,n
CC1(OC(=O)c2ccc(Cl)nc2)C(=O)C=C2C=C(c3ccsc3)OC=C2C1=O (stereo not drawn),x,n,x,47,n,x
CSc1ccc(CCNC(=O)c2ccc(CS(=O)Cc3ccc(Cl)cc3)o2)cc1 (stereo not drawn),n,n,n,30,n,n
Nc1ccc(O)c(C(=O)O)c1,x,n,x,49.2,n,x
COc1ccc2c(c1)O[C@@H](c1cccc(C(F)(F)F)c1)[C@H](O)C2=O,71,n,n,n,n,n
Cc1ccc(C(C)C)c(OCC(=O)NN=C2CCCC(=O)C2)c1,n,x,n,n,x,n
Cc1cc(C)c(NC(=O)COC(=O)c2ccncc2)c(C)c1,n,x,n,n,x,n
SMILES,PAFAH2 FP inh,Fam108B inh,PAFAH1B2 FP inh,pPAFAH FP inh,PME-1 inh,PAFAH1B3 inh
COCCN(CC1CCCN(C2Cc3ccccc3C2)C1)C(=O)CCC(N)=O (stereo not drawn),n,n,n,n,n,n
CC(=O)NN1C(=O)/C(=C\c2ccc(Br)o2)SC1=S,n,n,n,27,n,n
O=C(COC(=O)CCC(=O)c1cccs1)NCCc1ccccc1,n,x,n,n,x,n
Cc1cc(C)c2[nH]c(O)c(N=NC(=O)c3cc4c(s3)CCCC4)c2c1,x,n,x,n,26,x
CCN(CC(=O)Nc1c(F)cccc1F)C(=O)CSc1nnc(-c2ccco2)n1CC,n,n,n,n,n,n
N#CC1=C(N)Oc2cc(N)ccc2C1c1ccsc1 (stereo not drawn),n,n,n,n,n,n
CN(CCCN1CCCCC1)C(=O)c1cc(COc2ccc(F)cc2F)on1,n,n,n,n,n,n
O=C(COC(=O)COc1ccc(Cl)cc1)NCCCc1ccccc1,n,x,29,n,x,n
CC(=O)N1C(c2ccccc2)CC(=O)OC1c1ccc2c(c1)OCO2 (stereo not drawn),n,n,n,n,n,n
COc1cc(Br)c(S(=O)(=O)Nc2c(C)n(C)n(-c3ccccc3)c2=O)cc1OC,n,n,n,n,n,n
O=C(O)COc1ccccc1/C=N/NC(=O)CSc1nnc(SCc2ccc(Cl)cc2)s1,n,n,43,27,n,n
N=C1C(c2nc(-c3ccc(F)cc3)cs2)=C(O)CN1CCCN1CCOCC1,38.1,n,n,n,n,n
COC(=O)N1C(=O)[C@](c2ccccc2)(C2CCCCC2)N1C(=O)OC,n,n,n,n,71,n
O=C1CCCN1c1ccc(S(=O)(=O)Oc2ccc(Cl)cc2)cc1[N+](=O)[O-],n,n,69,n,n,n
O=C(CS(=O)(=O)c1cn(Cc2ccc(Cl)cc2)c2ccccc12)N1CCCCC1,n,n,28,n,n,n
O=C(O)c1ccc(C(=O)C(=O)c2ccccc2)cc1,n,n,n,n,n,n
C=CCNC(=O)CSc1ccc(Cl)cc1,n,n,28.7,n,n,n
O=C(COC(=O)c1ccc(O)cc1O)Nc1ccc2ccccc2c1,n,x,n,n,n,n
Cc1ccc(CSC2=Nc3sccc3C3=NC(=O)CN23)cc1,n,n,n,27,n,n
O=C1CC(N2CCN(S(=O)(=O)c3ccc([N+](=O)[O-])cc3)CC2)C(=O)N1c1ccccc1F (stereo not drawn),n,x,n,n,n,n
Cc1c2ccccc2cc[n+]1CCCS(=O)(=O)[O-],n,n,n,n,n,n
